Our source for the growth values is PubChem BioAssay (NCI).

Among the test systems are SR leukemia; RPMI-8226 leukemia; OVCAR-8 ovarian; OVCAR-5 ovarian; OVCAR-4 ovarian; SK-OV-3 ovarian; IGROV1 ovarian; OVCAR-3 ovarian; HS 578T breast; NCI/ADR-RES ovarian; T-47D breast; BT-549 breast; MDA-MB-435 melanoma; SW-620 colon; MCF7 breast; HCT-116 colon; HCC-2998 colon; KM12 colon.
Holding throughout (assay): NCI-60 one-dose screen, 48 h (100 = growth as untreated, 0 = no growth, -100 = all killed)
Common to all, as to conditions: 10 µM unless noted

Values joined by “and” are separate entries in the source; they are usually repeats but may differ in a detail not shown here. Equal entries are not always repeated. The panel holds about 83,000 compounds, 20% with a hit somewhere; the sample as a whole holds those more often.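 Single-concentration screen, 48 h exposure, 96-well plates. Endpoint: percent growth. Below 10 = active.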 Active and inactive are the calls of the source.

As for `CC(=O)Nc1ccc2cc3ccc(NC(C)=O)cc3nc2c1`, the growth in the test with SR leukemia was 72.3% (inactive); in the test with RPMI-8226 leukemia, 54.5% (inactive) and 94.8% (inactive); with OVCAR-8 ovarian, 88.7% (inactive) and 85.6% (inactive); with OVCAR-5 ovarian it was 89.2% (inactive) and 63.4% (inactive); in the test on OVCAR-4 ovarian it was 87.1% (inactive) and 98.3% (inactive); in the test with SK-OV-3 ovarian, -13.4% (active) and 67.8% (inactive). The growth is 85.8% (inactive) and 101% (inactive) in the test with IGROV1 ovarian; 85.8% (inactive) and 99.2% (inactive) with OVCAR-3 ovarian; 84.3% (inactive) and 87.3% (inactive) in the test on HS 578T breast; 99.9% (inactive) and 97.7% (inactive) in the test with NCI/ADR-RES ovarian; 81.6% (inactive) and 69.9% (inactive) in the test with T-47D breast; 106% (inactive) and 92.9% (inactive) with BT-549 breast. Further, the growth in the test with MDA-MB-435 melanoma is 83.6% (inactive) and 92.6% (inactive); in the test on SW-620 colon it was 90% (inactive) and 91.3% (inactive); in the test on MCF7 breast it was 68.3% (inactive) and 85.1% (inactive); with HCT-116 colon, 92.3% (inactive) and 81.3% (inactive); in the test on HCC-2998 colon, 77.1% (inactive); in the test with KM12 colon, 79.6% (inactive) and 89.5% (inactive).

For the compound `OC(CSc1ccccc1)CN1CCN(c2cccc(Cl)c2)CC1` (stereo unspecified), the growth in the test on SR leukemia is 87.2% (inactive) and 102% (inactive); in the test on RPMI-8226 leukemia, 92.9% (inactive) and 97.3% (inactive); with OVCAR-8 ovarian, 98.9% (inactive) and 101% (inactive); in the test on OVCAR-5 ovarian, 105% (inactive) and 96.9% (inactive); in the test on OVCAR-4 ovarian it was 97.1% (inactive) and 107% (inactive); with SK-OV-3 ovarian, 105% (inactive) and 107% (inactive). In addition, the growth was 105% (inactive) and 122% (inactive) in the test on IGROV1 ovarian; 120% (inactive) and 101% (inactive) in the test on OVCAR-3 ovarian; 118% (inactive) and 88.7% (inactive) in the test with HS 578T breast; 99.6% (inactive) and 88.7% (inactive) in the test with NCI/ADR-RES ovarian; 90.3% (inactive) and 102% (inactive) with T-47D breast; 97.7% (inactive) in the test with BT-549 breast. For the same compound, the growth with MDA-MB-435 melanoma was 114% (inactive) and 93.6% (inactive); in the test with SW-620 colon, 105% (inactive); with MCF7 breast it was 102% (inactive) and 94% (inactive); in the test with HCT-116 colon it was 93.3% (inactive) and 97.5% (inactive); with HCC-2998 colon it was 106% (inactive) and 95% (inactive); in the test with KM12 colon it was 109% (inactive) and 101% (inactive).

As to `NC(=O)C1CC2C=CC1C2` (stereo unspecified), the growth was 112% (inactive) and 105% (inactive) with SR leukemia; 144% (inactive) and 87.5% (inactive) in the test on RPMI-8226 leukemia; 97% (inactive) and 95.1% (inactive) in the test on OVCAR-8 ovarian; 89.8% (inactive) and 95.3% (inactive) in the test with OVCAR-5 ovarian; 107% (inactive) and 120% (inactive) in the test with OVCAR-4 ovarian; 111% (inactive) and 121% (inactive) in the test with SK-OV-3 ovarian. Besides, the growth is 70.1% (inactive) and 87.3% (inactive) in the test with IGROV1 ovarian; 93.2% (inactive) and 106% (inactive) in the test with OVCAR-3 ovarian; 110% (inactive) and 94.3% (inactive) in the test on HS 578T breast; 108% (inactive) and 102% (inactive) with NCI/ADR-RES ovarian; 101% (inactive) and 100% (inactive) in the test on T-47D breast; 93% (inactive) and 112% (inactive) with BT-549 breast. For the same compound, the growth with MDA-MB-435 melanoma was 106% (inactive) and 100% (inactive); with SW-620 colon it was 96.2% (inactive) and 97.5% (inactive); in the test with MCF7 breast, 100% (inactive) and 102% (inactive); with HCT-116 colon, 92.5% (inactive) and 91.5% (inactive); in the test on HCC-2998 colon, 76.5% (inactive) and 110% (inactive); in the test with KM12 colon, 112% (inactive) and 105% (inactive).

On to `COc1ccc(NC(=S)Nc2ccccn2)cc1`, for which the growth with SR leukemia was 90.5% (inactive); with RPMI-8226 leukemia it was 93% (inactive); with OVCAR-8 ovarian it was 96.5% (inactive); with OVCAR-5 ovarian it was 97.7% (inactive); in the test on OVCAR-4 ovarian it was 110% (inactive); with SK-OV-3 ovarian, 98% (inactive). In addition, the growth in the test on IGROV1 ovarian was 106% (inactive); with OVCAR-3 ovarian, 97% (inactive); with HS 578T breast it was 101% (inactive); in the test with NCI/ADR-RES ovarian, 99.8% (inactive); with T-47D breast it was 101% (inactive); in the test with BT-549 breast, 105% (inactive). Further, the growth in the test with SW-620 colon is 102% (inactive); with MCF7 breast, 95.1% (inactive); in the test on HCT-116 colon, 95.4% (inactive); with HCC-2998 colon, 101% (inactive); in the test on KM12 colon it was 91% (inactive).

As to `CCOc1ccc(Nc2c3ccccc3nc3ccccc23)cc1`, the growth with SR leukemia is 81.6% (inactive) and 7.88% (active) and -40.6% (active); in the test on RPMI-8226 leukemia, 81.3% (inactive) and 18% (inactive) and -19.7% (active); with OVCAR-8 ovarian, 83.6% (inactive) and 22.9% (inactive) and 36.9% (inactive); in the test on OVCAR-5 ovarian, 90.8% (inactive) and 29.4% (inactive) and 47.8% (inactive); with OVCAR-4 ovarian, 90.9% (inactive) and 36.4% (inactive) and 37.9% (inactive); in the test on SK-OV-3 ovarian, 96.6% (inactive) and 30.7% (inactive) and 40.5% (inactive). Further, the growth is 92.1% (inactive) and 20.4% (inactive) and 16.5% (inactive) in the test with IGROV1 ovarian; 96.5% (inactive) and 17.9% (inactive) and 35.1% (inactive) in the test with OVCAR-3 ovarian; 88.5% (inactive) and 60.2% (inactive) and 61.7% (inactive) in the test with HS 578T breast; 82.8% (inactive) and 22.6% (inactive) and 16.8% (inactive) in the test with NCI/ADR-RES ovarian; 91.5% (inactive) and 13.1% (inactive) and 22.8% (inactive) in the test with T-47D breast; 94.4% (inactive) and 41.6% (inactive) and -3.76% (active) with BT-549 breast. Also, the growth in the test with MDA-MB-435 melanoma is 103% (inactive) and 24.5% (inactive) and 30.9% (inactive); in the test on SW-620 colon, 92.8% (inactive) and 21% (inactive) and 29.1% (inactive); with MCF7 breast, 91.3% (inactive) and 20.1% (inactive) and 8.99% (active); with HCT-116 colon it was 87.6% (inactive) and -13.1% (active) and 13.2% (inactive); in the test with HCC-2998 colon, 39.8% (inactive); with KM12 colon, 99.8% (inactive) and 18% (inactive) and 33.3% (inactive).

For `N#CC(C#N)=C/C=C/c1cccc([N+](=O)[O-])c1`, the growth in the test with SR leukemia is -3.67% (active) and 3.74% (active); with RPMI-8226 leukemia, -16.2% (active) and -9.65% (active); with OVCAR-8 ovarian, -22.1% (active) and -35.4% (active); in the test on OVCAR-5 ovarian, 23.1% (inactive) and -10.2% (active); in the test with OVCAR-4 ovarian, 31.9% (inactive) and 21.2% (inactive); in the test on SK-OV-3 ovarian, 55.6% (inactive) and 35.8% (inactive). In addition, the growth in the test on IGROV1 ovarian was 24% (inactive) and -7.91% (active); in the test with OVCAR-3 ovarian it was -9.85% (active) and -42.4% (active); with HS 578T breast it was -9.4% (active) and -4.55% (active); in the test with NCI/ADR-RES ovarian, 5.66% (active) and -10.2% (active); with T-47D breast, 39.1% (inactive) and 17% (inactive); in the test with BT-549 breast, 57.1% (inactive). The growth in the test on SW-620 colon was 2.75% (active) and -71.6% (active); in the test with MCF7 breast, 32.4% (inactive) and 18% (inactive); in the test with HCT-116 colon, -64.6% (active) and -91.7% (active); in the test on HCC-2998 colon, -79.1% (active) and -79.8% (active); in the test with KM12 colon, 8.85% (active) and -76.4% (active).

Take `CC(=O)c1ccccc1O`: the growth was 79% (inactive) in the test with SR leukemia; 106% (inactive) and 103% (inactive) with RPMI-8226 leukemia; 112% (inactive) and 101% (inactive) and 105% (inactive) in the test with OVCAR-8 ovarian; 102% (inactive) and 98.4% (inactive) and 116% (inactive) in the test with OVCAR-5 ovarian; 110% (inactive) and 107% (inactive) and 111% (inactive) with OVCAR-4 ovarian; 114% (inactive) and 102% (inactive) and 101% (inactive) in the test with SK-OV-3 ovarian. Besides, the growth in the test on OVCAR-3 ovarian is 114% (inactive) and 109% (inactive) and 106% (inactive); in the test with HS 578T breast it was 95.7% (inactive) and 109% (inactive) and 98.9% (inactive); with NCI/ADR-RES ovarian, 100% (inactive) and 98.6% (inactive) and 103% (inactive); in the test with T-47D breast, 107% (inactive) and 81.2% (inactive) and 103% (inactive); in the test with BT-549 breast, 95.9% (inactive) and 110% (inactive) and 91.1% (inactive); in the test on MDA-MB-435 melanoma, 105% (inactive) and 111% (inactive) and 109% (inactive). Besides, the growth is 103% (inactive) and 105% (inactive) and 113% (inactive) in the test with SW-620 colon; 102% (inactive) and 94% (inactive) and 101% (inactive) in the test with MCF7 breast; 97.8% (inactive) and 92.6% (inactive) and 101% (inactive) in the test with HCT-116 colon; 99.7% (inactive) and 102% (inactive) and 97.2% (inactive) in the test on HCC-2998 colon; 103% (inactive) and 100% (inactive) and 110% (inactive) in the test on KM12 colon.

Take `CC(C)Cc1ccc(C(C)C(=O)NCc2ccc(Cn3c(=O)sn(CCCCl)c3=O)cc2)cc1` (stereo unspecified): the growth in the test on SR leukemia was 108% (inactive) and 3.82% (active); with RPMI-8226 leukemia, 99.8% (inactive) and -30.9% (active); with OVCAR-8 ovarian, 94.5% (inactive) and -3.85% (active); with OVCAR-5 ovarian, 105% (inactive) and -52.9% (active); in the test on OVCAR-4 ovarian, 79.8% (inactive) and -94.2% (active); in the test on SK-OV-3 ovarian, 107% (inactive) and 69.5% (inactive). Moreover, the growth in the test on IGROV1 ovarian is 99.3% (inactive) and -79.1% (active); in the test on OVCAR-3 ovarian, 98.2% (inactive) and -83.4% (active); with NCI/ADR-RES ovarian it was 99.4% (inactive) and -32.1% (active); with T-47D breast, 57% (inactive) and -46.4% (active); in the test on BT-549 breast, 92.3% (inactive) and -67.8% (active); in the test with MDA-MB-435 melanoma it was 101% (inactive) and -83.6% (active). The growth is 87.3% (inactive) and -72.3% (active) in the test with SW-620 colon; 57.3% (inactive) and -31.3% (active) in the test with MCF7 breast; 92.4% (inactive) and -65.6% (active) in the test on HCT-116 colon; 95.7% (inactive) and -44.7% (active) in the test with HCC-2998 colon; 95% (inactive) and 4.78% (active) in the test on KM12 colon.

For `COc1cc(Nc2nc3ccccc3nc2NS(=O)(=O)c2ccc(NC(=O)c3ccc(C)c(OC)c3)cc2)cc(OC)c1`, the growth is 31.3% (inactive) and 8.54% (active) in the test on SR leukemia; 8.4% (active) in the test on RPMI-8226 leukemia; 46.6% (inactive) and 5.53% (active) with OVCAR-8 ovarian; 71.2% (inactive) and 3.89% (active) in the test on OVCAR-5 ovarian; 43.3% (inactive) and -2.71% (active) with OVCAR-4 ovarian; 49% (inactive) and -44% (active) in the test on SK-OV-3 ovarian. Besides, the growth in the test on IGROV1 ovarian was 6.75% (active) and -30.1% (active); with OVCAR-3 ovarian, 51.6% (inactive) and 6.96% (active); in the test with NCI/ADR-RES ovarian, 75.5% (inactive) and 2.39% (active); in the test on T-47D breast, 35.9% (inactive) and -31.1% (active); in the test with BT-549 breast, 39.6% (inactive) and -6.94% (active); in the test on SW-620 colon, 52% (inactive) and 28.1% (inactive). Besides, the growth is 36.6% (inactive) and 5.28% (active) with MCF7 breast; 69.9% (inactive) and 18.2% (inactive) with HCT-116 colon; 68.5% (inactive) in the test on HCC-2998 colon; 54% (inactive) and 13.9% (inactive) in the test on KM12 colon.
